According to PubChem BioAssay (NCATS):
Records with an inconclusive call do not appear. Active and inactive are the calls of the source. The call rests on the fitted dose curve; in most records, active means well fitted inhibition curve with a large enough effect; inconclusive means small, poorly fitted or top-dose-only effect; inactive means flat fitted curve, though single readings scatter.

Legend:
Assay in all cases: Cytotoxic Profiling of Annotated Libraries Using Quantitative High-Throughput Screening (AID 1296008); further: nearly all actives have a fitted effect of over 60% in size
Conditions in all cases: Five cell lines viability, CellTiter-Glo ATP luminescence, 48-72 h; max response: stronger effect = lower value
CRL-7250 = system: CRL-7250
Procedure, shortened: (§1)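 Compounds were pin-transferred onto cells and incubated 48 or 72 hr at 37 degree Celsius, 95% humidity. CellTiter-Glo was added, plates sat 10 min at room temperature, then ATP-coupled luminescence was imaged as the viability read-out.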

HEK293 = system: HEK293
Procedure, shortened: as §1

HaCat = system: HaCat
Procedure, shortened: as §1

KB-3-1 = system: KB-3-1
Procedure, shortened: as §1

NIH3T3 = system: NIH3T3
Procedure, shortened: as §1
On the % scale 0 is the no-effect control and ±100 the full control effect; potency means the concentration at half of the fitted maximal effect.

COc1ccc(N2CCN(CCCNC(=O)Cn3c(=O)c4cccn4c4c(C)ccnc43)CC2)cc1
inactive: max response (CRL-7250) -6.16% | max response (HEK293) -13.3% | outcome (HaCat) | max response (KB-3-1) 6.93% | outcome (NIH3T3)

CC1(C(=O)O)CCCC2(C)C3CCC4CC3(CCC12)CC4(O)CO (stereo not given)
inactive: max response (CRL-7250) 1.56% | max response (HEK293) -16.5% | outcome (HaCat) | max response (KB-3-1) 5.7% | max response (NIH3T3) 0.753%

Nc1ncnc2c1c(COc1cccc(Cl)c1)nn2C1CCOCC1
inactive: max response (CRL-7250) -3.67% | max response (HEK293) -4.69% | outcome (HaCat) | outcome (KB-3-1) | outcome (NIH3T3)

CC(CNS(=O)(=O)C(C)C)c1ccc(-c2ccc(C#N)cc2)cc1 (stereo not given)
active: Potency (CRL-7250) 5.8 µM | Potency (HEK293) 7.31 µM
inactive: outcome (HaCat) | max response (KB-3-1) -27.5% | max response (NIH3T3) -14.2%

OC[C@H]1O[C@@H](OC[C@H]2O[C@@H](OCc3ccccc3)[C@H](O)[C@@H](O)[C@@H]2O)[C@H](O)[C@@H](O)[C@@H]1O
inactive: outcome (CRL-7250) | max response (HEK293) -4.26% | outcome (HaCat) | outcome (KB-3-1) | max response (NIH3T3) -6.32%

COc1cc2c(c(OC)c1O)C(c1ccc(O)cc1)C1C(=O)OC3C(COC(=O)C1=C2)OC(CO)(OC1OC(COC(=O)/C=C/c2ccc(OC4OC(C)C(O)C(O)C4O)cc2)C(O)C(O)C1O)C3O (stereo not given)
inactive: max response (CRL-7250) 2.78% | max response (HEK293) -18.4% | outcome (HaCat) | max response (KB-3-1) -2.91% | outcome (NIH3T3)

CC(C)CC(c1c(O)c(C=O)c(O)c(C=O)c1O)C1CCC(C)(O)C2CC(C(C)(C)O)CCC12C (stereo not given)
inactive: max response (CRL-7250) -4.35% | max response (HEK293) -7.48% | outcome (HaCat) | outcome (KB-3-1) | max response (NIH3T3) 0.233%

CCC(C)/C=C(C)/C=C/C(=O)C1CCC(O)C(C)(O)C1=O (stereo not given)
inactive: max response (CRL-7250) 4.93% | max response (HEK293) 0.989% | outcome (HaCat) | max response (KB-3-1) 9.09% | outcome (NIH3T3)

CC(CC(C)O[C@@H]1O[C@H](CO)[C@@H](O)[C@H](O)[C@H]1O)OC(=O)/C=C/c1ccc(O)cc1 (stereo not given in full)
inactive: max response (CRL-7250) 2.71% | max response (HEK293) -1.24% | outcome (HaCat) | outcome (KB-3-1) | max response (NIH3T3) 3.43%

COc1cc(/C=C/C(=O)O[C@H]2[C@H](O)[C@@H](CO)O[C@@]2(CO)O[C@H]2O[C@H](CO)[C@@H](O)[C@H](O)[C@H]2O)cc(OC)c1O
inactive: outcome (CRL-7250) | max response (HEK293) -9.27% | max response (HaCat) -10.1% | max response (KB-3-1) 3.15% | outcome (NIH3T3)

C/C1=C\CC[C@]2(C)O[C@H]2C(=O)c2c(C)coc2C1
inactive: max response (CRL-7250) 1.23% | max response (HEK293) -1.35% | outcome (HaCat) | max response (KB-3-1) -3.14% | outcome (NIH3T3)

OCC1OC(Oc2cc(O)cc(/C=C/c3ccc(OC4OC(CO)C(O)C(O)C4O)cc3O)c2)C(O)C(O)C1O (stereo not given)
inactive: outcome (CRL-7250) | max response (HEK293) 3.22% | outcome (HaCat) | max response (KB-3-1) 5.55% | max response (NIH3T3) 0.921%

O=C(O)c1ccnc2cc(-c3nc4ccccc4n3CCN3CCCCC3)sc12
inactive: max response (CRL-7250) 1.05% | max response (HEK293) 2.48% | max response (HaCat) -0.587% | max response (KB-3-1) 2.06% | outcome (NIH3T3)

COc1cc(O)cc(O[C@@H]2O[C@H](CO)[C@@H](O[C@@H]3OC[C@](O)(CO)[C@H]3O)[C@H](O)[C@H]2O)c1OC
inactive: max response (CRL-7250) 2.5% | max response (HEK293) -4.25% | outcome (HaCat) | outcome (KB-3-1) | max response (NIH3T3) 2.33%

CC1CCC2C(C(=O)O)=CC3(O)CC(C)(C)CC123 (stereo not given)
inactive: max response (CRL-7250) 2.87% | outcome (HEK293) | max response (HaCat) 0.596% | max response (KB-3-1) 4.07% | max response (NIH3T3) 1.6%

Cc1ccc(Cl)cc1N(CC(=O)Nc1c(F)cccc1F)S(C)(=O)=O
inactive: max response (CRL-7250) -3.38% | max response (HEK293) -7.88% | max response (HaCat) -2.84% | max response (KB-3-1) 5.59% | outcome (NIH3T3)

COC(=O)C(CC1(O)c2ccccc2N2C(=O)C(CC(C)C)NC21)n1cnc2ccccc2c1=O (stereo not given)
inactive: outcome (CRL-7250) | max response (HEK293) -5.33% | outcome (HaCat) | outcome (KB-3-1) | outcome (NIH3T3)

CC1=C2C[C@@]3(C)[C@@H](CCC[C@@H]3C)C[C@@]2(O)OC1=O
inactive: outcome (CRL-7250) | max response (HEK293) -2.55% | outcome (HaCat) | max response (KB-3-1) 8.04% | outcome (NIH3T3)

O=C(/C=C/c1ccc(O)c(O)c1)O[C@@H]1[C@@H](O)[C@H](OC2CCCCC2O)O[C@H](CO)[C@H]1O (stereo not given in full)
inactive: max response (CRL-7250) 4.08% | max response (HEK293) 1.79% | max response (HaCat) 2.85% | max response (KB-3-1) 9.07% | outcome (NIH3T3)

C[C@@H]1O[C@@H](OC(=O)Cc2ccccc2)[C@H](O)[C@H](O)[C@H]1O
inactive: max response (CRL-7250) 2.73% | max response (HEK293) -2.15% | outcome (HaCat) | max response (KB-3-1) 6.7% | outcome (NIH3T3)
